Screens: PubChem, several laboratories
An excerpt weighted towards active compounds, which were near 4% of everything screened.
aDG glyco act = increases alpha dystroglycan glycosylation; Pro5-aDG cells, alpha-DG glycosylation AlphaScreen (IIH6); 0% Pro5, 100% B10-LARGE cell signal; 360,000 tested, 0.22% active; activation, % at 10 µM;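 active = activation of at least 8% versus controls, or a plate z-score of at least 8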;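 also: Pro5 are CHO cells carrying HIG-tagged alpha-DG that lacks glycosylation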
ADAM10 inh = ADAM10 inhibition, QFRET primary screen; O14672; recombinant ADAM10, EDANS/DABCYL FRET peptide cleavage, 3 h; inhibition, % at 7 µM; 370,000 tested, 0.62% active;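 active = inhibition above a per-campaign cutoff equal to the mean of compounds falling between control-based bounds plus 3 SD, cut at about 20% in these data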;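 also: 0% = DMSO wells while the 100% control is not disclosed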
Target sequence (O14672 214-748 limits assumed): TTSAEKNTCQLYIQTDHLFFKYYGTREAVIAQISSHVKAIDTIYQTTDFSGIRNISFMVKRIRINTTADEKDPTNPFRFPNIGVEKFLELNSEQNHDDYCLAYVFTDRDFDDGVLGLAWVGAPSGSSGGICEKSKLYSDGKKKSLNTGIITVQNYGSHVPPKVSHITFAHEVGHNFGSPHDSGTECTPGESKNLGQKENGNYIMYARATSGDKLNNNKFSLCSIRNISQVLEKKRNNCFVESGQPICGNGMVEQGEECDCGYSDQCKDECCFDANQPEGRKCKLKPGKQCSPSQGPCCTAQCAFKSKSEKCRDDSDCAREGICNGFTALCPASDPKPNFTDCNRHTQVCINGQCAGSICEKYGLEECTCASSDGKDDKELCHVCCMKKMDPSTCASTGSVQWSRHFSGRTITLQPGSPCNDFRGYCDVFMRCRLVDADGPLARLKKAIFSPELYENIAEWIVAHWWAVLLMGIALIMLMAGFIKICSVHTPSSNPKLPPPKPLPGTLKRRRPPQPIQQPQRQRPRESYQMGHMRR
FAS-TE inh = FAS thioesterase (human) inhibition | P49327 | recombinant FAS-TE, OMFH fluorogenic substrate, fluorescence endpoint | inhibition, % at 15 µM | 360,000 tested, 0.67% active;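 active = compounds whose normalised, plate-corrected inhibition of enzyme fluorescence in the single-dose primary screen is 50% or more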;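 also: 0% = DMSO with enzyme and 100% = substrate without enzyme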
ADAM17 inh = inhibits human ADAM17; 370,000 tested, 0.83% active; P78536; recombinant ADAM17, EDANS/DABCYL FRET peptide cleavage; inhibition, % at 6.95 µM;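 active = inhibition above the mean of compounds lying between control limits plus 3 SD, set per campaign, cut at about 8.5% in these data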;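 also: 0% = DMSO-only wells as the low control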
GRIN3A LBD mod = modulators (binders) of human NR3A ligand-binding domain; Tm shift relative to glycine control, % at 25 µM; NR3A LBD differential scanning fluorimetry, Tm shift; 0% = protein alone, 100% = glycine-bound protein; 340,000 tested, 2.5% active;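 active = melting temperature shift of at least 10% of the positive control shift, at one fixed dose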
FAS-TE conf = confirmation of human fatty acid synthase thioesterase inhibitors; shares compounds with FAS-TE inh; recombinant FAS-TE, OMFH fluorogenic substrate, fluorescence; inhibition, % at 15 µM; 2,300 tested, 45% active;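 active = compounds inhibiting the enzyme by at least 50% at 15 µM in any one of the replicates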;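 also: 0% = enzyme with DMSO only and 100% = wells lacking enzyme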
Active calls of the source: *; i = inactive; nt = no result given.

SMILES	aDG glyco act	ADAM10 inh	FAS-TE inh	ADAM17 inh	GRIN3A LBD mod	FAS-TE conf
Cc1c(NS(=O)(=O)c2cc(C(=O)Nc3ccc(F)cc3Cl)ccc2Cl)c(=O)n(-c2ccccc2)n1C	0	-1	-3	-1	-1	nt
COc1cc2sc(-c3ccc(S(C)(=O)=O)cc3)c(-c3ccc4c(c3)OCO4)c2cc1OC	0	-87	80*	-18	-1	28
O=C(Cn1cc([N+](=O)[O-])ccc1=O)NCc1ccc(Cl)cc1Cl	0	-3	56*	3	1	55*
COc1ccc([N+](=O)[O-])cc1NC(=O)CC(c1ccccc1)c1ccccc1	0	10	62*	6	2	54*
CCCCCC(=O)OCc1ccc(C2=CC(=O)CC(C)(C)C2=O)cc1	0	-2	64*	-2	nt	56*
COc1cc(CNc2nc(C)c([N+](=O)[O-])c(C)c2C#N)cc(OC)c1OC	1	-1	55*	-1	2	59*
COc1ccc(NC(=O)C(=O)N/N=C/c2cc(C)n(-c3cccc(Cl)c3Cl)c2C)c(OC)c1	0	-2	63*	-2	-1	5
COc1cccc(CNC(=O)Cc2ccc(-c3ccccc3)cc2)c1	0	-13	6	-2	-1	nt
COc1ccc(C(=S)N2CCN(C)CC2)cc1	0	-1	-14	2	3	nt
CC1CCN(S(=O)(=O)c2ccc(C(=O)N3CCCCC3C(=O)O)cc2)CC1 (configuration not stated)	0	-14	-6	-1	1	nt
Cc1ccc(Cc2c(-c3ccc(Cl)cc3)nc3cc(C)c(Br)c(C)n23)cc1	0	9	17	2	nt	nt
O=C(Nc1ccccc1N1CCCC1)c1ccc(Cl)cc1Cl	0	5	14	-2	1	nt
COc1ccc(-c2cc(C(N)=O)nc(N3CCCCCC3)n2)cc1	0	-21	9	-8	-5	nt
Cc1ccc(NC(=O)CSc2nc3ccccc3c(=O)[nH]2)cc1[N+](=O)[O-]	0	-28	0	-6	-28	nt
Cc1ccc(N2C(=O)c3cccc4c(Oc5ccccc5[N+](=O)[O-])ccc(c34)C2=O)c(C)c1	0	-6	61*	-3	-6	10
N#CCCn1nc(-c2ccccc2)cc1Nc1ccccc1NC(=O)C(F)(F)F	0	-16	1	-5	3	nt
O=C(Cn1nc(-c2ccccc2)ccc1=O)NCCN1CCN(c2cccc(Cl)c2)CC1	0	8	-3	2	1	nt
COc1cccc(C2CC(C(F)(F)F)n3nc(C(=O)Nc4c(C)n(C)n(-c5ccccc5)c4=O)cc3N2)c1 (configuration not stated)	0	-4	-2	-6	-2	nt
CCCn1c(SCC(=O)Nc2ccccc2-c2ccccc2)nnc1-c1ccoc1C	0	1	60*	-2	3	74*
O=C(c1ccccc1Oc1ccc(C(F)(F)F)cc1[N+](=O)[O-])N1CCOCC1	0	-9	-10	-3	2	nt
Cc1ccc(S(=O)(=O)N2C[C@H]3C(=O)C[C@@H]4C(=O)N(c5ccccc5)C(=O)[C@@H]4[C@@H]3C[C@H]2c2cccs2)cc1	0	1	70*	-2	nt	46
COc1cc2ncc(S(=O)(=O)c3ccccc3)c(N3CCCC(C)C3)c2cc1OC (configuration not stated)	1	4	78*	2	15*	71*
Cc1ccc(Sc2cc(NCCCO)c([N+](=O)[O-])c3nonc23)cc1	0	0	26	-1	-1	nt
N#C/C(=C\c1cccc([N+](=O)[O-])c1)C(=O)NCc1ccc(Cl)cc1	0	5	74*	-1	-11	77*
Cc1ccc(C(C(=O)NC2CCCCC2)N(C(=O)c2csnn2)C2CCCC2)o1 (configuration not stated)	0	2	-3	2	4	nt
SMILES	aDG glyco act	ADAM10 inh	FAS-TE inh	ADAM17 inh	GRIN3A LBD mod	FAS-TE conf
COc1ccc(NC(=O)c2sc3ncn(CC(=O)N4CCN(c5ccccn5)CC4)c(=O)c3c2C)cc1OC	0	4	-2	-2	-1	nt
O=C(CSc1nc2ccccc2[nH]1)c1ccccc1F	0	2	-2	-3	-2	nt
CC(C)(C)N(Cc1ccccc1)C(=O)COC(=O)c1ccc([N+](=O)[O-])o1	0	-16	50*	0	0	52*
O=C(CN(Cc1ccco1)S(=O)(=O)c1ccccc1)N/N=C/c1cccc(O)c1	0	3	-1	1	0	nt
NS(=O)(=O)c1ccc(CNC(=O)C2(c3ccc(Cl)cc3)CC2)cc1	0	-3	-3	-3	0	nt
Cc1ccc(S(=O)(=O)N(C)C[C@H]2OCCCC[C@H](C)Oc3ccc(NC(=O)Nc4cccc5ccccc45)cc3C(=O)N([C@@H](C)CO)C[C@H]2C)cc1	0	-96	82*	-25	nt	6
Cc1cccn2c(=O)c3cc(S(=O)(=O)c4ccc(Br)cc4)c(=N)n(C4CCCCC4)c3nc12	0	-6	51*	-6	-14	7
O=C(COC(=O)c1cc(F)c(F)cc1Cl)NC1CCCCCC1	0	-4	56*	-1	nt	68*
Cc1ccc(/C=C/c2ccc(=O)n(Cc3ccc(F)cc3)n2)cc1	0	-65	50*	-22	-8	39*
Cc1ccc(N=Nc2c(N)nn3c(C)cc(C)nc23)cc1	0	-2	-3	-1	3	nt
Cc1cc(C)c(C#N)c(SCS(=O)Cc2ccc(Cl)cc2)n1 (configuration not stated)	0	-3	69*	3	0	71*
COc1ccc2c(c1)OC[C@H]1[C@H]2N2C(=O)c3ccc(F)cc3NC(=O)[C@@]2(C)[C@H]1c1ccccc1	0	19	84*	9.1*	4	42
CC(C)c1nnc(NC(=O)CCC(=O)Nc2ccc3cn[nH]c3c2)s1	0	4	-6	-3	0	nt
CCOC(=O)C1=C(C)Nc2sc(C(=O)c3ccc(C)cc3)c(N)c2C1c1ccc(C(=O)OC)cc1 (configuration not stated)	0	-1	67*	0	6	15
COc1ccc(OCC(=O)NNC(=O)C(=O)Nc2ccc(C)cc2)cc1	0	0	-10	-1	-7	nt
COc1cc(S(=O)(=O)N2CCC(O)(c3cccc(C(F)(F)F)c3)CC2)ccc1-n1cnnn1	0	2	8	0	nt	nt
COc1ccc2c(c1)c1ncn(CCc3ccccc3)c(=O)c1n2C	0	i	13	i	3	nt
CC(C)(C)C(=O)OCc1ccc(C2=CC(=O)CC(C)(C)C2=O)cc1	0	-11	82*	-7	nt	82*
COc1cc(C(=O)Nc2ccc3c(c2)nc(C)n3C)cc(OC)c1OC	0	-9	-7	-3	-2	nt
Cc1ccc(CN2C(=O)C(Cc3ccccc3)Nc3ncnc(N4CCN(c5ccccc5)CC4)c32)cc1 (configuration not stated)	0	14	62*	8	0	12
COc1ccc(C2NC(=O)c3ccccc3N2)cc1COc1ccc(NC(C)=O)cc1 (configuration not stated)	nt	i	nt	-360	nt	nt
CC(C)[C@H](NS(=O)(=O)c1ccccc1)C(=O)OCC(=O)NC(=O)c1cccn1C	0	-7	-1	-5	-4	nt
COc1ccc2sc(-c3ccc(S(C)(=O)=O)cc3)c(-c3ccc4c(c3)OCCO4)c2c1	0	-150	57*	-42	-1	22
